# FLuc inh = Photinus pyralis luciferase inhibition | 76,000 tested, 2.5% active | Potency, µM (highest dose often 115 µM), hits mostly inhibitors | P08659 | purified P. pyralis luciferase, luminescence, biochemical; further: nearly all actives have a fitted effect of over 65% in size
#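 Purified 10nM P. pyralis luciferase with 10uM D-luciferin and 10uM ATP in 50mM Tris acetate pH 7.5, 10mM Mg acetate, 0.01% Tween-20, 0.05% BSA. qHTS titration; luminescence read by CCD imager.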
# NIH3T3 tox = NIH 3T3 cell cytotoxicity. NIH 3T3 viability, CellTiter-Glo ATP luminescence, 48-72 h. Potency, µM (titrated, usually from 96.7 µM), for the others: top-dose activity change, negative = cytotoxicity, most hits filed as inhibitors. 94,000 tested, 4.3% active; further: nearly all actives have a fitted effect of over 55% in size
#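 Cytotoxicity was measured by CellTiter-Glo ATP luminescence after 48 or 72 h compound exposure at 37 °C. Mouse NIH 3T3 fibroblasts were seeded at 400 cells/well and dosed by 23 nL pin transfer.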
# hNpr1 antagonist = antagonists of human natriuretic peptide receptor Npr1; P16066; HEK293 hNpr1 GloSensor cGMP, ANP-stimulated luminescence; 76,000 tested, 1.6% active; Potency, µM (doses to about 46.3 µM), for the others: at the top dose activity change, negative = inhibition, most hits filed as inhibitors; calls by dose curve; further: nearly all actives have a fitted effect of over 60% in size
#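 Compound pre-incubated 30 min at room temperature on GloSensor-loaded HEK293 cells stably carrying hNpr1 and the pGS-40F cGMP biosensor. Stimulation uses hNppA at 0.1 nM final; luminescence is taken at baseline and 20 min post-agonist.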
# SNCA expr inhib = SNCA gene expression inhibition; HEK-293 SNCA-luciferase knock-in, luminescence, 24 h; Potency, µM (series often up to 57.2 µM), inactives show at the top dose activity change, negative = inhibition, actives largely listed as inhibitors; 140,000 tested, 0.17% active;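 further: plate controls were DMSO cells for no effect and cell-free wells for full effect; nearly all actives have a fitted effect of over 45% in size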
# HEK cytotox = cytotoxic compounds in HEK 293 cells; 94,000 tested, 6.6% active; Potency, µM (doses to about 115 µM), without a hit: top-dose activity change, negative = cytotoxicity, most hits filed as inhibitors; HEK 293 viability, ATP luminescence (CellTiter-Glo), 48-72 h; further: nearly all actives have a fitted effect of over 60% in size
#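 ATP-coupled CellTiter-Glo luminescence served as viability read-out, recorded 10 min after reagent addition at room temperature. HEK 293 cells, 250 cells/well, had been incubated with pintool-transferred compound for 48 or 72 hr at 37 degree Celsius.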
# SNCA viab count = counter-screen for SNCA expression inhibitors: cell viability | HEK-293-SNCA-luc viability, GF-AFC fluorescence, 24 h | Potency, µM (titrated, usually from 57.1 µM), without a hit: top-dose activity change, negative = cytotoxicity, most hits filed as cytotoxic | 150,000 tested, 0.12% active | AID 1671193;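 further: 0% = DMSO-treated cells and -100% = medium-only wells without cells; nearly all actives have a fitted effect of over 30% in size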
#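 HEK-293-SNCA-luc cells (1500/well) plated 24 h, then exposed 24 h to a dilution series; GF-AFC added 30 min at 37C, fluorescence 405/540 nm; normalised to medium-only and DMSO wells, Hill fit.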
# Numbers without * were called inactive; i = inactive; ? = inconclusive; . = no result given; [ ] = dose if it differs, or a comment. An excerpt weighted towards active compounds, which were near 7.4% of everything screened. Unless noted, the call rests on the fitted dose curve; in most records, active means well fitted curve in the direction sought with a large enough effect; inconclusive means small, poorly fitted or top-dose-only effect, or another doubt; inactive means no such curve, though single readings can be large; an effect the other way counts as inactive or inconclusive. Unless noted, on the % scale 0 is the no-effect control and ±100 the full control effect; potency means the concentration at half of the fitted maximal effect.
SMILES,FLuc inh,NIH3T3 tox,hNpr1 antagonist,SNCA expr inhib,HEK cytotox,SNCA viab count
C=CCCOC(=O)N1C[C@@H](C(N)=O)[C@@H]2Oc3c(C)cccc3[C@@H]21,.,?,.,.,-11%,.
COc1cccc(C(=O)N2CCCN(c3ccnc4ccnn34)CC2)c1,.,-22%,.,-5%,-16%,11%
C[C@@H](NC(=O)C[C@@H]1c2nc(NC(=O)CC(C)(C)C)sc2C[C@@H]2[C@](C)(CO)[C@H](O)CC[C@]21C)c1ccccc1,i,?,1%,?,40µM*,-22%
O=C(c1ccc[nH]1)N1CCN(C(=O)c2nnn3c2COC(c2ccc(Cl)cc2)C3)CC1 (stereo not given),i,-11%,-2%,-7%,-19%,-1%
O=C(c1n[nH]c2c1CCCC2)N1CCC2(CC1)N=C(c1ccccc1)NO2,28µM*,-16%,-24%,89%,?,-6%
N#Cc1ccc(CN2CC3(Cc4ccccc4C(=O)N3)C2)cc1,.,35µM*,.,-3%,?,-1%
CCCc1noc(-c2cn(C3CCN(C(=O)c4ccc(F)c(F)c4)CC3)nn2)n1,i,13µM*,-24%,-20%,?,-7%
COc1ccc(Cl)cc1C(=O)N1CCCN(c2cc(-c3ccc(F)cc3)[nH]n2)CC1,i,?,-29%,-5%,?,-25%
CC1(c2ccccc2)N(Cc2ccccc2F)C(=O)OC12CCN(C(=O)c1cccc(C#N)c1)CC2 (stereo not given),i,7.1µM*,2%,2%,-13%,-7%
O=C(N[C@H]1CCN2C(=O)c3cc(-c4cccc(C(F)(F)F)c4)ccc3NC(=O)[C@H]12)c1cnccn1,i,79µM*,-1%,-33%,45µM*,-11%
COc1cccc(Nc2cccc(CN3CCCC(C)(NC(C)=O)C3)c2)c1 (stereo not given),i,?,3%[70.6 µM],1%[87.6 µM],?,13%[87.6 µM]
CN1CCCC2(CCN(C(=O)CCCOc3ccccc3)C2)C1=O (stereo not given),28µM*,0%,1%,19%,-2%,1%
O=C(c1ccc[nH]c1=O)N1CCC(n2cc(-c3nc(-c4ccccc4)no3)nn2)CC1,?,-28%,-14%,71%,6%,-3%
COC[C@H]1CCCN1Cc1cn(Cc2ccccc2)nc1-c1cc2ccccc2o1,?,?,-12%,-3%,?,-22%
O=C(Nc1cn[nH]c1-c1nc2ccc(CN3CCOCC3)cc2[nH]1)NC1CC1,.,.,.,24µM*,.,?
Cc1ccccc1Cn1cc(-c2ccncc2)cc1C(=O)Nc1ccc2c(c1)OCO2,?,?,-16%,38%,35µM*,?
O=C(NCc1cccs1)c1ccc2nc(-c3ccncc3)oc2c1,.,-12%[138 µM],.,8%[87.6 µM],-20%[172 µM],4%[87.6 µM]
COc1ccc(Cl)cc1NC(=O)c1cc(-c2ccc[nH]2)n[nH]1,?,?,-8%,?,?,?
Cc1noc(C)c1S(=O)(=O)N1CCN(c2ccc3nnc(C4CC4)n3n2)CC1,.,-16%,.,.,-4%,.
N#Cc1ccc(C(=O)N2CCC3(CC2)NC(=O)N(Cc2ccc(Cl)cc2)C3=O)cc1,i,16µM*,?,-20%,?,-9%
O=C(NC1CCN(c2ccnc3ccnn23)CC1)c1cc(F)ccc1Br,.,?,.,-14%[87.6 µM],?,2%[87.6 µM]
CC(C)(C)c1ccc(C(=O)Nc2nc3c(s2)C[C@@H]2[C@](C)(CO)[C@H](O)CC[C@@]2(C)[C@@H]3CC(=O)NC2CC2)cc1,45µM*,45µM*,3%,-12%,45µM*,-16%
Cc1ccccc1Cn1cc(-c2ccncc2)cc1C(=O)NC1CC1,i,?,1%,6%,?,7%
COC1CCC(C(=O)N2CC(CNc3ccccc3)C3(C2)CN(c2ccccc2)C3)CC1 (stereo not given),i,45µM*,-5%[70.6 µM],?,63µM*,-23%[87.6 µM]
Cc1ccc(C2Cn3cnc(C(=O)N4CCC(C(=O)NCCCc5ccccc5)CC4)c3CO2)cc1 (stereo not given),32µM*,i,4%,9%,3%,7%
N#Cc1ccc(CN2C[C@@H]3C[C@H]2C(=O)N(Cc2ccccc2)c2ccccc2O3)cc1,i,?,?,-29%[87.6 µM],50µM*,-19%[87.6 µM]
